Laboratory results from the supplement of paper PMC10646978.
± gives the standard deviation.

Legend:
Conditions in all cases: modulator concentration 10 µM
[1] = tested on: RAW-Dual (murine macrophage reporter line); assay: NF-kB reporter (SEAP) activity fold change vs agonist alone; higher = enhanced NF-kB activity
Summary of the method: (§1)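 RAW-Dual murine macrophage reporter cells were seeded at 50 000 per well in 384-well plates and pre-incubated 1 hour at 37 °C with compound pin-transferred to 10 μM final. After 1 hour, a PRR agonist was added and cells incubated overnight. Supernatant NF-κB (SEAP, QUANTI-Blue, 620 nm absorbance) and IRF (Lucia luciferase, QUANTI-Luc, luminescence) signals were divided by the mean agonist-only control on the same plate to give fold change. Two replicate plates were averaged, with errors by propagation.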

[2] = tested on: RAW-Dual (murine macrophage reporter line); assay: IRF reporter (Lucia luciferase) activity fold change vs agonist alone; higher = enhanced IRF activity
Summary of the method: as §1

[3] = tested on: RAW-Dual (murine macrophage reporter line); assay: viability score (confluency relative to resting cells, overnight) (fraction); higher = more viable, active = viable (0.7 or more)
Summary of the method: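 In 384-well plates, RAW-Dual macrophages received compound at a final 10 μM overnight. Two confluency masks were then made with IncuCyte software from IncuCyte images of all imaged wells. The viability score is defined as confluency relative to resting cells. Passing the cutoff required both masks to lie above 70% of resting cells.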

[4] = agonist: CpG ODN 1826 0.5 ug/mL

Compound | NF-kB reporter [1, 4] | NF-kB reporter ([1]; agonist: LPS 0.1 ug/mL) | NF-kB reporter ([1]; agonist: MPLA […]) | IRF reporter ([2]; agonist: 3'3'-cGAMP 10 ug/mL) | IRF reporter ([2]; agonist: LPS 0.1 ug/mL) | IRF reporter ([2]; agonist: MPLA […]) | viability score [3]
Cl.OC(CCN1CCCCC1)(c1ccccc1)C1CCCCC1 (stereo unspecified) | 0.338 ± 0.034 | 1.01 ± 0.081 | 1.11 ± 0.075 | 1.03 ± 0.058 | 1.11 ± 0.19 | 1.08 ± 0.34 | 1.01 (active)
CN(C)CCC(c1ccccc1)c1ccccn1.O=C(O)/C=C\C(=O)O (stereo unspecified) | 0.373 ± 0.016 | 0.227 ± 0.018 | 0.65 ± 0.036 | 0.0231 ± 0.0026 | 0.0283 ± 0.0046 | 0.0354 ± 0.0064 | 0.377 (inactive)
CCc1ccc(CCOc2ccc(CC3SC(=O)NC3=O)cc2)nc1.Cl (stereo unspecified) | 1.34 ± 0.27 | 1.04 ± 0.12 | 0.983 ± 0.062 | 0.736 ± 0.028 | 1.22 ± 0.18 | 1.19 ± 0.097 | 0.997 (active)
CN(C)CCCOc1nn(Cc2ccccc2)c2ccccc12.Cl | 0.704 ± 0.032 | 0.913 ± 0.073 | 0.803 ± 0.045 | 0.892 ± 0.043 | 1.14 ± 0.27 | 1.22 ± 0.43 | 1 (active)
O=C(CSC1CC(=O)N(c2ccc(C(=O)O)cc2)C1=O)Nc1ccc(F)cc1 (stereo unspecified) | 0.998 ± 0.081 | 0.967 ± 0.14 | 1.52 ± 0.53 | 0.578 ± 0.021 | 1.25 ± 0.15 | 1.38 ± 0.22 | 1.01 (active)
CCCc1nc2c(C)cc(-c3nc4ccccc4n3C)cc2n1Cc1ccc(-c2ccccc2C(=O)O)cc1 | 1.29 ± 0.18 | 1.16 ± 0.29 | 0.99 ± 0.073 | 0.997 ± 0.032 | 1.49 ± 0.28 | 1.06 ± 0.11 | 0.993 (active)
Clc1cccc(OCCCOc2cccc3cccnc23)c1 | 0.586 ± 0.046 | 1.13 ± 0.091 | 1.53 ± 0.17 | 0.948 ± 0.11 | 1.18 ± 0.083 | 2.83 ± 0.56 | 0.818 (active)
Cl.Fc1ccc([C@@H]2CCNC[C@H]2COc2ccc3c(c2)OCO3)cc1 | 0.575 ± 0.05 | 1 ± 0.051 | 1.23 ± 0.069 | 1.11 ± 0.072 | 1.05 ± 0.055 | 1.04 ± 0.2 | 0.253 (inactive)
Nc1ncnc2c1ncn2[C@@H]1O[C@H](CO)[C@@H](O)[C@@H]1O | 1.15 ± 0.095 | 0.941 ± 0.047 | 1.02 ± 0.053 | 0.953 ± 0.067 | 0.983 ± 0.077 | 1.02 ± 0.12 | 0.991 (active)
OCCCNCC(O)Cn1c2ccc(Br)cc2c2cc(Br)ccc21 (stereo unspecified) | 0.661 ± 0.043 | 0.653 ± 0.057 | 1.75 ± 0.049 | 0.626 ± 0.046 | 1.19 ± 0.073 | 1.91 ± 0.18 | 0.108 (inactive)
CNC(=O)c1ccc2cc(C3(O)CCn4cncc43)ccc2c1 (stereo unspecified) | 0.99 ± 0.15 | 0.866 ± 0.28 | 0.937 ± 0.052 | 0.932 ± 0.04 | 0.964 ± 0.22 | 0.945 ± 0.17 | 0.995 (active)
CN1CC(O)C2=C/C(=N/NC(N)=O)C(=O)C=C21 (stereo unspecified) | 0.855 ± 0.048 | 1 ± 0.084 | 0.927 ± 0.065 | 0.99 ± 0.046 | 1.09 ± 0.18 | 1.24 ± 0.44 | 0.665 (inactive)
CCOc1ccc2nc(SC3CC(=O)N(c4cccc(Cl)c4)C3=O)sc2c1 (stereo unspecified) | 0.954 ± 0.091 | 1.04 ± 0.058 | 0.785 ± 0.047 | 0.778 ± 0.046 | 1.11 ± 0.079 | 1.04 ± 0.16 | 1.01 (active)
